From the supplement of paper PMC10849652
About 8,800 targets were measured; listed, in parts, are those with a hit and a random draw of the rest. About 0.5% of all pairs of compound and target were hits.

Columns and labels:
Test in all cases: log2 fold change, soluble protein after heating vs DMSO (PISA); higher = thermal stabilisation; K562 lysate, 10 uM; active = over 0.2 and 3.5 SD of the protein, either way, in both replicates (recomputed)
alvocidib = compound: CN1CC[C@H](c2c(O)cc(O)c3c(=O)cc(-c4ccccc4Cl)oc23)[C@H](O)C1 [alvocidib]
Outline: (§1)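 Quantification was by TMTpro 16plex LC-MS/MS with equalised channel sums, applied to the supernatant after 21,000xg for 90 min. Samples were crude K562 extract at 1 mg/mL protein in PBS pH 7.4 with 1 mM MgCl2, treated with 10 μM compound for 30 min, heated for 3 min across 48°C-58°C, pooled and brought to 0.5% NP-40 at 4°C. Values are log-two fold changes in thermal stability relative to solvent controls, from duplicates.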

Tubastatin A = compound: CN1CCc2c(c3ccccc3n2Cc2ccc(C(=O)NO)cc2)C1 [Tubastatin A]
Outline: as §1

[1] = compound: CNC(=O)C1=CC=CC=C1NC2=NC(=NC=C2Cl)NC3=C(C=C(C=C3)N4CCOCC4)OC
Outline: as §1

defactinib = compound: CNC(=O)c1ccc(Nc2ncc(C(F)(F)F)c(NCc3nccnc3N(C)S(C)(=O)=O)n2)cc1 [defactinib]
Outline: as §1

[2] = compound: CNc1nc(-c2ccc3c(N)n[nH]c3c2)cc(N2C[C@@H](C(=O)NC3CCCCC3)CC[C@H]2C)n1
Outline: as §1

encorafenib = compound: COC(=O)N[C@@H](C)CNc1nccc(-c2cn(C(C)C)nc2-c2cc(Cl)cc(NS(C)(=O)=O)c2F)n1 [encorafenib]
Outline: as §1

[3] = compound: COC(=O)[C@H](CCSC)NC(=O)C1=C(C=C(C=C1)NC[C@H](CS)N)C2=CC=CC=C2
Outline: as §1

alisertib = compound: COc1cc(Nc2ncc3c(n2)-c2ccc(Cl)cc2C(c2c(F)cccc2OC)=NC3)ccc1C(=O)O [alisertib]
Outline: as §1

[4] = compound: COc1cc2nc(-c3cc(F)ccc3O)nc(N[C@@H]3CNC[C@H]3C(C)(C)O)c2cc1OC
Outline: as §1

gefitinib = compound: COc1cc2ncnc(Nc3ccc(F)c(Cl)c3)c2cc1OCCCN1CCOCC1 [gefitinib]
Outline: as §1

lapatinib = compound: CS(=O)(=O)CCNCc1ccc(-c2ccc3ncnc(Nc4ccc(OCc5cccc(F)c5)c(Cl)c4)c3c2)o1 [lapatinib]
Outline: as §1

pictilisib = compound: CS(=O)(=O)N1CCN(Cc2cc3nc(-c4cccc5[nH]ncc45)nc(N4CCOCC4)c3s2)CC1 [pictilisib]
Outline: as §1

crizotinib = compound: C[C@@H](Oc1cc(-c2cnn(C3CCNCC3)c2)cnc1N)c1c(Cl)ccc(F)c1Cl [crizotinib]
Outline: as §1

[5] = compound: C[C@H](C1=CC=C(C=C1)C(=O)NC2=C3C=CNC3=NC=C2)N
Outline: as §1

duvelisib = compound: C[C@H](Nc1ncnc2nc[nH]c12)c1cc2cccc(Cl)c2c(=O)n1-c1ccccc1 [duvelisib]
Outline: as §1

gandotinib = compound: Cc1cc(Nc2cc(CN3CCOCC3)c3nc(C)c(Cc4ccc(Cl)cc4F)n3n2)n[nH]1 [gandotinib]
Outline: as §1

tozasertib = compound: Cc1cc(Nc2cc(N3CCN(C)CC3)nc(Sc3ccc(NC(=O)C4CC4)cc3)n2)n[nH]1 [tozasertib]
Outline: as §1

doramapimod = compound: Cc1ccc(-n2nc(C(C)(C)C)cc2NC(=O)Nc2ccc(OCCN3CCOCC3)c3ccccc23)cc1 [doramapimod]
Outline: as §1

bafetinib = compound: Cc1ccc(NC(=O)c2ccc(CN3CC[C@H](N(C)C)C3)c(C(F)(F)F)c2)cc1Nc1nccc(-c2cncnc2)n1 [bafetinib]
Outline: as §1

[6] = compound: Cc1cccc(CC(=O)N2CCc3c2ccc(-c2cn(C)c4ncnc(N)c24)c3F)n1
Outline: as §1

Measured: log2 fold change

LYSMD3 (UniProt Q7Z3D4)
inactive: alvocidib -0.001 | Tubastatin A 0.127 | [1] -0.045 | defactinib -0.062 | [2] 0.092 | encorafenib 0.031 | [3] -0.124 | alisertib 0.001 | [4] 0.112 | gefitinib 0.254 | lapatinib -0.039 | pictilisib -0.039 | crizotinib -0.018 | [5] -0.273 | duvelisib 0.066 | gandotinib 0.307 | tozasertib 0.058 | doramapimod 0.041 | bafetinib -0.057 | [6] 0.23

MGAT5 (UniProt Q09328)
inactive: alvocidib 0.056 | Tubastatin A -0.009 | [1] -0.011 | [2] -0.026 | encorafenib 0.006 | [3] -0.095 | alisertib 0.025 | [4] 0.054 | gefitinib -0.064 | lapatinib 0.022 | pictilisib 0.066 | crizotinib -0.051 | [5] 0.098 | duvelisib 0.018 | gandotinib -0.106 | tozasertib -0.037 | doramapimod 0.023 | bafetinib 0.079 | [6] -0.112
active: defactinib -0.337

MACROD1 (UniProt Q9BQ69)
inactive: alvocidib 0.12 | Tubastatin A -0.104 | [1] 0.012 | defactinib 0.039 | [2] 0.015 | encorafenib 0.029 | [3] -0.074 | alisertib -0.037 | [4] -0.001 | gefitinib 0.033 | lapatinib 0.011 | pictilisib -0.013 | crizotinib -0.066 | [5] 0.084 | duvelisib 0.04 | gandotinib -0.017 | tozasertib -0.03 | doramapimod -0.012 | bafetinib -0.102 | [6] 0.052

MORF4L1 isoform 2 (UniProt Q9UBU8)
Chain of UniProt Q9UBU8 (Q9UBU8 whole entry, looked up): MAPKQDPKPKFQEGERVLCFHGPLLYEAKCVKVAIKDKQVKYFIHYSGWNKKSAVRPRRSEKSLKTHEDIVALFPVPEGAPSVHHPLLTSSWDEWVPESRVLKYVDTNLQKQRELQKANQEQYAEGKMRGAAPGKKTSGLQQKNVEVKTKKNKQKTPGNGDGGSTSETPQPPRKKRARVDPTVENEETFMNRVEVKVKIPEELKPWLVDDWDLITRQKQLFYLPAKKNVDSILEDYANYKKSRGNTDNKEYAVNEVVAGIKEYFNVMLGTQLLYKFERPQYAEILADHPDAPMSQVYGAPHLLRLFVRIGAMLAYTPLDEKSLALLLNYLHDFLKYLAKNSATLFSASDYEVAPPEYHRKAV
active: [2] 0.247
inactive: alvocidib -0.01 | Tubastatin A 0.001 | [1] -0.001 | defactinib -0.005 | encorafenib -0.023 | [3] -0.021 | alisertib 0.045 | [4] 0.044 | gefitinib 0.008 | lapatinib 0.024 | pictilisib 0.023 | crizotinib 0.025 | [5] -0.058 | duvelisib 0.021 | gandotinib 0.037 | tozasertib -0.019 | doramapimod -0.047 | bafetinib -0.01 | [6] 0.006

MAPKAPK5 (UniProt Q8IW41)
Chain of UniProt Q8IW41 (Q8IW41 whole entry, looked up): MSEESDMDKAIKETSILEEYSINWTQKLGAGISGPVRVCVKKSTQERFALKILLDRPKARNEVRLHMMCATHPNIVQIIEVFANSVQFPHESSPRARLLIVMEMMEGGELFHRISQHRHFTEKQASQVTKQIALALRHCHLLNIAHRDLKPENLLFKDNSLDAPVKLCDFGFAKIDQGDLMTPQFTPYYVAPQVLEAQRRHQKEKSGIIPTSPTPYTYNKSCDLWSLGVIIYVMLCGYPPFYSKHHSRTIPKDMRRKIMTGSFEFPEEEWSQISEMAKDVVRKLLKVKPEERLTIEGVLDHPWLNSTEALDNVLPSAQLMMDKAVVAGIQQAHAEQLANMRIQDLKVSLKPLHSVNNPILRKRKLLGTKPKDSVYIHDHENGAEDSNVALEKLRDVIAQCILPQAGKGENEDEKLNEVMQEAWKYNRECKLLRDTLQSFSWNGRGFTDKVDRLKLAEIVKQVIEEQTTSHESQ
inactive: alvocidib 0.055 | Tubastatin A 0 | [1] 0.006 | defactinib 0.003 | [2] -0.089 | encorafenib -0.074 | [3] -0.125 | alisertib -0.006 | [4] 0.01 | gefitinib 0.019 | lapatinib 0.05 | pictilisib -0.008 | crizotinib -0.085 | [5] 0.111 | duvelisib 0.04 | gandotinib -0.07 | tozasertib -0.004 | doramapimod 0.015 | bafetinib 0.019 | [6] -0.053

KLC2 (UniProt Q9H0B6)
Chain of UniProt Q9H0B6 (Q9H0B6 whole entry, looked up): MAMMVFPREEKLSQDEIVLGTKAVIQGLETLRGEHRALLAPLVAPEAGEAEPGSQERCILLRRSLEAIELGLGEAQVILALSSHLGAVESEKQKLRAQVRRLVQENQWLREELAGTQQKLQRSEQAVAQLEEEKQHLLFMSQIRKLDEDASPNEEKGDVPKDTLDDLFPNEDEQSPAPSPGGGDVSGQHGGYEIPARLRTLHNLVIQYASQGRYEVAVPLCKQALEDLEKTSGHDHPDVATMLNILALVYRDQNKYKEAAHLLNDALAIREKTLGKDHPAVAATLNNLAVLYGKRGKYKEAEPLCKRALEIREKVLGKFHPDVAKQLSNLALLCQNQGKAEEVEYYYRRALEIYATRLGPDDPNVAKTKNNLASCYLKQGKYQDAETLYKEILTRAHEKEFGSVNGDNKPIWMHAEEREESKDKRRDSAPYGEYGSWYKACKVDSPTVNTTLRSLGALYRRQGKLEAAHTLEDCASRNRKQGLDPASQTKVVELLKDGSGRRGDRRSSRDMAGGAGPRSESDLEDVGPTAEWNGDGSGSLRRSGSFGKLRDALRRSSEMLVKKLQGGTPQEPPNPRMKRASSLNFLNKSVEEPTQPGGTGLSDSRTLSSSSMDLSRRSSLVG
inactive: alvocidib -0.034 | Tubastatin A -0.072 | [1] 0.004 | defactinib -0.048 | [2] -0.006 | encorafenib 0.01 | [3] 0.043 | alisertib -0.038 | [4] 0.001 | gefitinib -0.098 | lapatinib -0.012 | pictilisib -0.057 | crizotinib -0.047 | [5] 0.025 | duvelisib -0.031 | gandotinib -0.145 | tozasertib 0.012 | doramapimod 0.065 | bafetinib -0.043 | [6] 0.074

LRRC40 (UniProt Q9H9A6)
Chain of UniProt Q9H9A6 (Q9H9A6 whole entry, looked up): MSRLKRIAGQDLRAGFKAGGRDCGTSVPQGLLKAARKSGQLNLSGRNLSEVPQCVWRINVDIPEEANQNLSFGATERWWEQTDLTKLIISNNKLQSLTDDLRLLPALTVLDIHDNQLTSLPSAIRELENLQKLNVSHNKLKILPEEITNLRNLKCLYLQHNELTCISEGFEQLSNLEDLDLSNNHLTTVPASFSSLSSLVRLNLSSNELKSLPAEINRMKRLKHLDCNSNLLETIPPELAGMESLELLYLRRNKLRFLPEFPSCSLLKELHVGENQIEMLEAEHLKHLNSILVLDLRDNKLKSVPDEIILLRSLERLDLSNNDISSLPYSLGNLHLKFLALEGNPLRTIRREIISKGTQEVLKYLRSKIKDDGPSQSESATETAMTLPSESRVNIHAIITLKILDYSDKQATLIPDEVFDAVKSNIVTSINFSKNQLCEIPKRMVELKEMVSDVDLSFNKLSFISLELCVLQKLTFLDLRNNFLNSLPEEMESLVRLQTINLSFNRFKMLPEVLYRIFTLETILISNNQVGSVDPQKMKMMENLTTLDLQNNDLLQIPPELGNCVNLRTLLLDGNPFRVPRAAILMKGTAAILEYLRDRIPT
inactive: alvocidib -0.009 | Tubastatin A -0.089 | [1] 0.019 | defactinib 0.013 | [2] -0.012 | encorafenib 0.021 | [3] -0.038 | alisertib 0.031 | [4] -0.008 | gefitinib 0.001 | lapatinib -0.004 | pictilisib -0.012 | crizotinib -0.007 | [5] 0.015 | duvelisib -0.025 | gandotinib -0.088 | tozasertib 0.014 | doramapimod 0.009 | bafetinib -0.028 | [6] -0.032

MICU2 (UniProt Q8IYU8)
Chain of UniProt Q8IYU8 (Q8IYU8 whole entry, looked up): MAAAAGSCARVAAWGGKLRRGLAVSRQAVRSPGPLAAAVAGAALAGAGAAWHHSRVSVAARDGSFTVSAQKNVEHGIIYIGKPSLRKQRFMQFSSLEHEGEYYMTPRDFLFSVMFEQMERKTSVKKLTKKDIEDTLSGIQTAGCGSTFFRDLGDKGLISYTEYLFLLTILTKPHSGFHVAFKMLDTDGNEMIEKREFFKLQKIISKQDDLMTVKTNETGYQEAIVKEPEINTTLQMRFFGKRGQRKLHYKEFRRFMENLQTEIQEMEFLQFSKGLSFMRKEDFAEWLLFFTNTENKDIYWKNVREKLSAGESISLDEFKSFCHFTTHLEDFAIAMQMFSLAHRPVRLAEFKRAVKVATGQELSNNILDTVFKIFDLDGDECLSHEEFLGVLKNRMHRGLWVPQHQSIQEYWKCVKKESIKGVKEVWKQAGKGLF
active: gandotinib -0.264
inactive: alvocidib 0.03 | Tubastatin A -0.039 | [1] 0.01 | defactinib 0.003 | [2] 0.009 | encorafenib 0.015 | [3] -0.091 | alisertib 0.039 | [4] -0.128 | gefitinib -0.054 | lapatinib -0.057 | pictilisib 0.036 | crizotinib -0.043 | [5] 0.026 | duvelisib 0.015 | tozasertib 0.083 | doramapimod 0.029 | bafetinib -0.056 | [6] 0.029

MAPKAPK2 (UniProt P49137)
Chain of UniProt P49137 (P49137 whole entry, looked up): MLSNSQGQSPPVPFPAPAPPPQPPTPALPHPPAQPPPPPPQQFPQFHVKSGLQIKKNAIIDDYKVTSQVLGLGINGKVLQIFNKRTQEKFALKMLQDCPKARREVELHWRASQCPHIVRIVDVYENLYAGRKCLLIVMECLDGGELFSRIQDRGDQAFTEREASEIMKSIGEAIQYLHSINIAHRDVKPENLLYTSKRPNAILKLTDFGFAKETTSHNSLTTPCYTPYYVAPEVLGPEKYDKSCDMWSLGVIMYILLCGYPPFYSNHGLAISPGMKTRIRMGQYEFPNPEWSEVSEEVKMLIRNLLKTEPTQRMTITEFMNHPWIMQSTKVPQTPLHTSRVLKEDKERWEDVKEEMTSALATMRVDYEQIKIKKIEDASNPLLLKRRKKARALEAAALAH
inactive: alvocidib 0.069 | Tubastatin A -0.078 | [1] 0.077 | defactinib -0.059 | [2] 0.025 | encorafenib -0.026 | [3] 0.046 | alisertib -0.023 | [4] 0.114 | gefitinib -0.013 | lapatinib -0.04 | pictilisib -0.05 | crizotinib -0.014 | [5] 0.046 | duvelisib 0.033 | gandotinib -0.03 | tozasertib 0.004 | doramapimod 0.092 | bafetinib -0.037 | [6] 0.018

MOSPD2 (UniProt Q8NHP6)
Chain of UniProt Q8NHP6 (Q8NHP6 whole entry, looked up): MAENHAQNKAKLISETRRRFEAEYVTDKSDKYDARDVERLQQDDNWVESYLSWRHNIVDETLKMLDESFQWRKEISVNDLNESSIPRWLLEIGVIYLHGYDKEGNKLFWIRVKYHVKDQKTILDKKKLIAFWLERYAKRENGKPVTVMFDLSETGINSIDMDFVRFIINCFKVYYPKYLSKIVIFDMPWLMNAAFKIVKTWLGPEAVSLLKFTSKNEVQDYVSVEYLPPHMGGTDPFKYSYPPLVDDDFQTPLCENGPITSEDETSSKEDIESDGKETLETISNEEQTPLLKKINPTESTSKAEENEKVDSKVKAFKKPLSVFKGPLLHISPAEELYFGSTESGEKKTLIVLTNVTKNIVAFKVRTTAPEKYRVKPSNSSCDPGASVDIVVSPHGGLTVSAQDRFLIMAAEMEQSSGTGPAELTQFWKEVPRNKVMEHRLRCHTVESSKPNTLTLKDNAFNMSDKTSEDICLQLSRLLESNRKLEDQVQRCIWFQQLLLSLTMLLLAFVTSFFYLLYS
inactive: alvocidib -0.028 | Tubastatin A -0.034 | [1] -0.03 | defactinib 0.11 | [2] -0.015 | encorafenib 0.053 | [3] -0.026 | alisertib 0.125 | [4] -0.027 | gefitinib -0.039 | lapatinib 0.01 | pictilisib -0.036 | crizotinib -0.041 | [5] -0.076 | duvelisib -0.02 | gandotinib 0.003 | tozasertib 0.021 | doramapimod 0.022 | bafetinib -0.009 | [6] 0.1

MPP1 (UniProt Q00013)
Chain of UniProt Q00013 (Q00013 whole entry, looked up): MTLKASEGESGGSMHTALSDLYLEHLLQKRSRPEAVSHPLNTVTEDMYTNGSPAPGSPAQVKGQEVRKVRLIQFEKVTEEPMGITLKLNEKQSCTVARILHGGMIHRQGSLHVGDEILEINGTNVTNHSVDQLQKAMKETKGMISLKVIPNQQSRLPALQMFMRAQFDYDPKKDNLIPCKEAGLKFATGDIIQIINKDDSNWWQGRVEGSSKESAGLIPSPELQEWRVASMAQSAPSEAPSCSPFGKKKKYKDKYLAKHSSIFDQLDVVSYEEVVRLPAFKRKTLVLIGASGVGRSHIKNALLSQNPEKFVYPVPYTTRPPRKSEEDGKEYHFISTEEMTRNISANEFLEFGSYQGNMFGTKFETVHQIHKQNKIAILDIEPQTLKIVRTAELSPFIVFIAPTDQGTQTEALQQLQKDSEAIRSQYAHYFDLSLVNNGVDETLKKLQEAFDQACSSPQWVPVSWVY
inactive: alvocidib -0.01 | Tubastatin A -0.01 | [1] -0.007 | defactinib -0.002 | [2] 0.01 | encorafenib -0.015 | [3] 0.011 | alisertib -0.008 | [4] -0.007 | gefitinib 0 | lapatinib 0.006 | pictilisib 0.016 | crizotinib 0.001 | [5] -0.006 | duvelisib 0.012 | gandotinib -0.008 | tozasertib 0.017 | doramapimod 0.006 | bafetinib -0.015 | [6] 0.001

LETM1 (UniProt O95202)
inactive: alvocidib -0.046 | Tubastatin A -0.033 | [1] 0.018 | defactinib -0.007 | [2] -0.027 | encorafenib -0.001 | [3] -0.018 | alisertib -0.022 | [4] -0.166 | gefitinib -0.04 | lapatinib -0.001 | pictilisib 0.004 | crizotinib -0.043 | [5] 0.015 | duvelisib -0.018 | gandotinib 0.03 | tozasertib 0.005 | doramapimod -0.01 | bafetinib -0.049 | [6] -0.085

MLLT11 (UniProt Q13015)
Chain of UniProt Q13015 (Q13015 whole entry, looked up): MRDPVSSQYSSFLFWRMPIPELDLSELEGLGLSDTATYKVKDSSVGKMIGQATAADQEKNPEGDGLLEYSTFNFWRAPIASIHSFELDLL
inactive: alvocidib 0.056 | Tubastatin A -0.052 | [1] 0.108 | defactinib 0.086 | [2] -0.019 | encorafenib 0.138 | [3] 0.099 | alisertib 0.115 | [4] 0.067 | gefitinib 0.023 | lapatinib 0.051 | pictilisib 0.237 | crizotinib 0 | [5] 0.025 | duvelisib 0.002 | gandotinib 0.329 | tozasertib 0.087 | bafetinib -0.017 | [6] 0.084
active: doramapimod 0.447

MIF (UniProt P14174)
Chain of UniProt P14174 (P14174 whole entry, looked up): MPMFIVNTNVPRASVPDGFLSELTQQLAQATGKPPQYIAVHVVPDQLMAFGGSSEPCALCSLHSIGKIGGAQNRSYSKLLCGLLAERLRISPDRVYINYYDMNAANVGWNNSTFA
inactive: alvocidib -0.109 | [1] 0.103 | defactinib -0.05 | [2] -0.145 | encorafenib -0.028 | [3] -0.013 | alisertib 0.005 | [4] -0.006 | gefitinib 0.068 | lapatinib 0.04 | pictilisib 0.06 | crizotinib -0.022 | duvelisib 0.022 | gandotinib 0.11 | tozasertib -0.057 | doramapimod 0.008 | bafetinib 0.383 | [6] 0.024
active: Tubastatin A 0.545 | [5] -0.258

MFF isoform 2 (UniProt Q9GZY8)
active: [5] -0.239
inactive: alvocidib -0.046 | Tubastatin A -0.038 | [1] -0.052 | defactinib 0.027 | [2] 0.024 | encorafenib 0.068 | [3] -0.113 | alisertib 0.042 | [4] -0.075 | gefitinib 0.048 | lapatinib 0.055 | pictilisib 0.028 | crizotinib 0 | duvelisib 0.022 | gandotinib 0.106 | tozasertib -0.031 | doramapimod -0.035 | bafetinib -0.031 | [6] 0.24

KIF2A isoform 4 (UniProt O00139)
Chain of UniProt O00139 (O00139 whole entry, looked up): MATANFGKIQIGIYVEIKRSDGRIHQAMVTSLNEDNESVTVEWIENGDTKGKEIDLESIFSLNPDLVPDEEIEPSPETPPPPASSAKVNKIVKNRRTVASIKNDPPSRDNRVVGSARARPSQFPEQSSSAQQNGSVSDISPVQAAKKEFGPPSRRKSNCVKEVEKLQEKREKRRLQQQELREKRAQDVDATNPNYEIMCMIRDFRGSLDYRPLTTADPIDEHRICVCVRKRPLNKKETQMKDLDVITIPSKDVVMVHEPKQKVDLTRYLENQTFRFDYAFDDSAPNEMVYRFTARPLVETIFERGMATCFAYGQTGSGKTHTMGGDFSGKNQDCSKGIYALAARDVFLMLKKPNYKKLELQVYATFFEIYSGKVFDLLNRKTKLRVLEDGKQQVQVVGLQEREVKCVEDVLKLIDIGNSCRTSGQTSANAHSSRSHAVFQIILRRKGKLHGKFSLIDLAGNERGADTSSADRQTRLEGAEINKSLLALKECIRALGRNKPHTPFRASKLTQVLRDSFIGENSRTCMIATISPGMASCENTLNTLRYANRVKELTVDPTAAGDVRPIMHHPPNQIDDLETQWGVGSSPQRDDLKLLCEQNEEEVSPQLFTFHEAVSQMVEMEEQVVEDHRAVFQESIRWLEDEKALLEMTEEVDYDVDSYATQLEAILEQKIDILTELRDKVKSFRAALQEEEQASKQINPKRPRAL
inactive: alvocidib 0 | Tubastatin A -0.148 | [1] 0.005 | defactinib 0.01 | [2] -0.024 | encorafenib 0.012 | [3] 0.093 | alisertib 0.004 | [4] -0.014 | gefitinib 0.011 | lapatinib -0.004 | pictilisib -0.006 | crizotinib -0.004 | [5] 0.026 | duvelisib 0.022 | gandotinib -0.066 | tozasertib 0.01 | doramapimod 0.055 | bafetinib -0.006 | [6] 0.037
